{
  "source": "PubChem BioAssay (NCATS)",
  "key": {"[1]": {"assay": "qHTS for Inhibitors of the Aldehyde Dehydrogenase Family (ALDH1A2, ALDH1A3, ALDH2, ALDH3A1) (AID 2061307); also: nearly all actives have a fitted effect of over 50% in size; as to potency: test system not described further here; potency is read from the fitted curve at half-maximal effect"}, "[2]": {"target": "Aldehyde dehydrogenase, mitochondrial (Homo sapiens) (UniProt P05091)", "assay": "qHTS for Inhibitors of the Aldehyde Dehydrogenase Family (ALDH2) Primary screen (AID 2061308); also: nearly all actives have a fitted effect of over 55% in size"}, "[3]": {"target": "Retinaldehyde dehydrogenase 3 (Homo sapiens) (UniProt P47895)", "assay": "qHTS for Inhibitors of the Aldehyde Dehydrogenase Family (ALDH1A3) Confirmatory screens (AID 2061311); also: nearly all actives have a fitted effect of over 60% in size"}, "[4]": {"target": "Retinaldehyde dehydrogenase 3 (Homo sapiens) (UniProt P47895)", "assay": "qHTS for Inhibitors of the Aldehyde Dehydrogenase Family (ALDH1A3) Primary screen (AID 2061315)"}, "[5]": {"assay": "BET inhibitor-based combinations targeting novel dependencies in MECOM-rearranged (r) AML: SET-2 cell line (AID 2202231); also: potency is read from the fitted curve at half-maximal effect; nearly all actives have a fitted effect of over 35% in size", "details": "SET-2 AML cells viability, CellTiter-Glo luminescence, 48 h; viability: stronger effect = lower value, concentration not given here", "summary_of_the_method": "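500 cells/well; 11-pt dose curve; 48 h, standard incubator; CellTiter-Glo luminescence after 15 min RT; DMSO/empty-well normalization; AUC plus Z-AUC (mean-centered within each line).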"}, "[6]": {"assay": "BET inhibitor-based combinations targeting novel dependencies in MECOM-rearranged (r) AML: MV-4-11 cell line (AID 2202233); also: potency is read from the fitted curve at half-maximal effect; nearly all actives have a fitted effect of over 45% in size", "summary_of_the_method": "(§1)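 Cells were plated at 500 per well and exposed to each drug across an 11-point dose range for 48 hr at standard incubator conditions. Viability was read by CellTiter-Glo luminescence, and activity was expressed as AUC and per-cell-line Z-transformed AUC.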"}, "[7]": {"assay": "BET inhibitor-based combinations targeting novel dependencies in MECOM-rearranged (r) AML: HNT-34 cell line (AID 2202234)", "summary_of_the_method": "as §1"}, "[8]": {"target": "Aldehyde dehydrogenase 1A1 (Homo sapiens) (UniProt P00352)", "assay": "qHTS for Inhibitors of the Aldehyde Dehydrogenase Family (ALDH1A1) Confirmatory screens (AID 2061316)"}},
  "note": "Records with an inconclusive call do not appear. Where a call stands in place of a potency, no number is given. Calls of active or inactive are those of the source. Calls follow the shape of the dose curve; as a rule, active = well fitted curve in the direction sought with a large enough effect; inconclusive = small, poorly fitted or top-dose-only effect, or another doubt; inactive = no such curve, though single readings can be large; an effect the other way counts as inactive or inconclusive.",
  "data": [
    {"compound": "Nc1nccc(-c2c(-c3ccc(F)cc3)ncn2C2CCCCC2)n1", "values": [
      {"measurement": "Potency", "setting": "[1]", "result": "inactive"},
      {"measurement": "Potency", "setting": "[2]", "result": "inactive"},
      {"measurement": "Potency", "setting": "[3]", "result": "inactive"},
      {"measurement": "Potency", "setting": "[4]", "result": "inactive"},
      {"measurement": "Potency", "setting": "[5]", "result": "20.9 µM (active)"},
      {"measurement": "Potency", "setting": "[6]", "result": "16.6 µM (active)"},
      {"measurement": "Potency", "setting": "[7]", "result": "20.9 µM (active)"}
    ]},
    {"compound": "O=C(OCC#CCSc1nnc(-c2cccc3ccccc23)o1)c1ccc(Br)cc1", "values": [
      {"measurement": "Potency", "setting": "[1]", "result": "inactive"},
      {"measurement": "Potency", "setting": "[2]", "result": "inactive"},
      {"measurement": "Potency", "setting": "[4]", "result": "inactive"},
      {"measurement": "Potency", "setting": "[8]", "result": "inactive"}
    ]},
    {"compound": "O=C(O)c1ccc(O)c2ncc(-c3ccc(C(=O)N4CCNCC4)cc3)cc12", "values": [
      {"measurement": "Potency", "setting": "[1]", "result": "inactive"},
      {"measurement": "Potency", "setting": "[2]", "result": "inactive"},
      {"measurement": "Potency", "setting": "[4]", "result": "inactive"},
      {"measurement": "Potency", "setting": "[8]", "result": "inactive"}
    ]},
    {"compound": "O=S(=O)(c1ccc2c(c1)OCO2)N1CCN(S(=O)(=O)c2c(F)cccc2F)CC1", "values": [
      {"measurement": "Potency", "setting": "[1]", "result": "inactive"},
      {"measurement": "Potency", "setting": "[2]", "result": "inactive"},
      {"measurement": "Potency", "setting": "[4]", "result": "inactive"}
    ]},
    {"compound": "NC(=O)C1CCN(c2nc(-c3ccccc3N)cs2)CC1", "values": [
      {"measurement": "Potency", "setting": "[1]", "result": "7.12 µM (active)"},
      {"measurement": "Potency", "setting": "[2]", "result": "inactive"},
      {"measurement": "Potency", "setting": "[4]", "result": "inactive"},
      {"measurement": "Potency", "setting": "[8]", "result": "12.7 µM (active)"}
    ]},
    {"compound": "COc1ccc(C2Nc3ccccc3C(=O)N2Cc2ccco2)cc1COc1ccc(NC(C)=O)cc1", "note": "(stereo unspecified)", "values": [
      {"measurement": "Potency", "setting": "[1]", "result": "inactive"},
      {"measurement": "Potency", "setting": "[2]", "result": "inactive"},
      {"measurement": "Potency", "setting": "[4]", "result": "inactive"}
    ]},
    {"compound": "O=C([C@H](Cc1ccc(O[S+](=O)([O-])c2cccnc2)cc1)N[S+](=O)([O-])c1cccc2cnccc12)N1CCN(c2ccccc2)CC1", "values": [
      {"measurement": "Potency", "setting": "[1]", "result": "inactive"},
      {"measurement": "Potency", "setting": "[2]", "result": "inactive"},
      {"measurement": "Potency", "setting": "[4]", "result": "inactive"}
    ]},
    {"compound": "N#Cc1nc(-c2ccc(COc3ccccc3)o2)oc1N1CCN(c2ccccc2)CC1", "values": [
      {"measurement": "Potency", "setting": "[1]", "result": "inactive"},
      {"measurement": "Potency", "setting": "[3]", "result": "inactive"}
    ]},
    {"compound": "COc1ccc(S(=O)(=O)N2CCN(S(=O)(=O)c3ccc4c(c3)OCCO4)CC2)cc1", "values": [
      {"measurement": "Potency", "setting": "[1]", "result": "inactive"},
      {"measurement": "Potency", "setting": "[2]", "result": "inactive"},
      {"measurement": "Potency", "setting": "[4]", "result": "inactive"}
    ]},
    {"compound": "O=C(O)c1ccc(-n2cccc2/C=C2\\SC(=O)N(Cc3ccc(Br)cc3)C2=O)cc1", "values": [
      {"measurement": "Potency", "setting": "[1]", "result": "5.04 µM (active)"},
      {"measurement": "Potency", "setting": "[2]", "result": "inactive"},
      {"measurement": "Potency", "setting": "[4]", "result": "inactive"},
      {"measurement": "Potency", "setting": "[8]", "result": "inactive"}
    ]},
    {"compound": "COc1cccc(CNc2ccc(S(=O)(=O)Nc3ccc(C)nc3)cc2)c1O", "values": [
      {"measurement": "Potency", "setting": "[1]", "result": "inactive"},
      {"measurement": "Potency", "setting": "[2]", "result": "inactive"},
      {"measurement": "Potency", "setting": "[4]", "result": "inactive"},
      {"measurement": "Potency", "setting": "[8]", "result": "inactive"}
    ]}
  ]
}
